# Laboratory results as given in PubChem BioAssay (NCI).
# This is part of a sample that, as a whole, favours compounds with a hit. Of some 83,000 tested, about 20% had one in any assay.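 Compound tested at a single concentration for 48 hours in 96-well plates; a percent growth value below 10 was scored as active.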 Unmarked numbers belong to inactive results. Calls of active or inactive are those of the source.
# Experiments:
# Experiment in all cases: NCI-60 one-dose screen, 48 h (100 = growth as untreated, 0 = no growth, -100 = all killed)
# BT-549 breast = conditions: 10 µM unless noted
# MDA-MB-435 melanoma = conditions: 10 µM unless noted
# SW-620 colon = conditions: 10 µM unless noted
# MCF7 breast = conditions: 10 µM
# HCT-116 colon = conditions: 10 µM unless noted
# HCC-2998 colon = conditions: 10 µM unless noted
# KM12 colon = conditions: 10 µM unless noted
SMILES,growth (BT-549 breast),growth (MDA-MB-435 melanoma),growth (SW-620 colon),growth (MCF7 breast),growth (HCT-116 colon),growth (HCC-2998 colon),growth (KM12 colon)
Cn1nc(C(F)(F)F)c(-c2ccc(Cl)c(C(F)(F)F)c2)c1-c1ccc(OCc2ccc(Cl)cc2)cc1O,39.8%,24.7%,13.9%,4.01% (active),-0.403% (active),13.5%,8.83% (active)
O=C(O)CCC(=O)c1ccc(C2CCCCCC2)cc1,94.9%,105%,107%,96.6%,98.5%,108%,
O=C(Nc1ccsc1C(=O)NC1CCCCC1)c1ccc(F)cc1,113%,110%,92.5%,90.6%,76%,97%,
COc1ccc(Cn2c(Br)c3c(c2-c2cc(OC)c(OC)c(OC)c2)CCc2sc(NC(=O)c4ccc(OC)cc4)nc2-3)cc1,96.1%,99.5%,96.2%,91.5%,90.8%,108%,
COc1ccccc1N1C(=N)S/C(=C\c2ccc(OCc3ccccc3F)cc2)C1=O,97.4%,90.4%,88.1%,33%,67.8%,109%,
COc1ccc(/C(C#N)=C/c2nc3c(N4CCOCC4)nc(Cl)nc3n2C)cc1OC,-15.7% (active),-64.5% (active),-53.7% (active),6.49% (active),-73.2% (active),2.12% (active),
O=c1c2cc(F)ccc2sc2c(NCCN3CCCC3)nc3ccccc3c12,86.7%,23.2%,19.1%,30.4%,39.1%,30.9%,
CCOC(=O)c1cnc2c(C)cccc2c1Nc1ccc(C(C)=O)cc1,61.5%,-63.8% (active),-62.2% (active),-39.7% (active),1.75% (active),-91% (active),
CCOC(=O)c1sc(-c2ccc(OS(=O)(=O)c3ccccc3[N+](=O)[O-])c(C=O)c2)nc1C,47.7%,78.4%,36.8%,20.8%,13.6%,111%,96.2%
O=C1NC(=S)NC(=O)C1=Cc1cn(Cc2cn(Cc3cccc4ccccc34)nn2)c2ccccc12,101%,94.8%,93.4%,95.4%,106%,100%,
COc1cc(/C=C2\CN(C)C/C(=C\c3cc(CN4CCOCC4)c(O)c(OC)c3)C2=O)cc(CN2CCOCC2)c1O,94%,29.2%,48%,19.5%,21.1%,91%,
OC(CNC1CCCCC1)Cn1c2ccc(I)cc2c2cc(I)ccc21 (stereo not drawn),85.9%,66.9%,79.5%,69.9%,65.2%,94.3%,74.5%
O=c1oc2ccc(Br)cc2c(=O)n1-c1ccc(Br)cc1F,-19.4% (active),-8.23% (active),5.96% (active),0.224% (active),-40.2% (active),1.75% (active),
COC(=O)/C(CCC=C(C)C)=C1\[C@@H](OC(C)=O)C[C@@]2(C)[C@H]1CC(=O)N[C@H]1[C@@]3(C)CCNC(=O)[C@@H](C)[C@@H]3CC[C@@]12C,107%,105%,103%,93%,101%,103%,102%
O=C(/C=C/c1ccc(C(F)(F)F)cc1)c1ccc(Nc2nc(NCCO)nc(N3CCOCC3)n2)cc1,61%,22.1%,-6.72% (active),3.91% (active),-28.3% (active),63.9%,
C=C[C@@H]1CCC/C=C/[C@@H]2C[C@H](O)C[C@H]2[C@H](O)/C=C/C(=O)O1,40.6%,12.9%,-15.9% (active),-14.8% (active),-0.456% (active),-23.3% (active),
O=C(NC1C(O)OC(CO)C(O)C1O)NS(=O)(=O)c1ccc(Cl)cc1 (stereo not drawn),108%,100%,100%,98.2%,96.9%,115%,
CCOC(=O)C1(C(=O)OCC)N=C(c2ccccc2)C=C1c1ccccc1,97.9%,103%,93.3%,79.5%,78.4%,105%,93.6%
CNCCNc1nc2ccccc2c2c(=O)c3cccc(C)c3sc12,76.4%,6.07% (active),-62.4% (active),-66.1% (active),-91.4% (active),-43.2% (active),-29.9% (active)

SMILES,growth (BT-549 breast),growth (MDA-MB-435 melanoma),growth (SW-620 colon),growth (MCF7 breast),growth (HCT-116 colon),growth (HCC-2998 colon),growth (KM12 colon)
COc1cc(CNC(=O)Cc2ccccc2)ccc1OCc1cn(-c2ccc(F)cc2)nn1,99.8%,98.4%,109%,91.8%,102%,106%,
COc1nccc2cc3c(=O)n4c(cc5ccccc54)c(=O)n3c12,104%,110%,101%,49.1%,104%,104%,
NC(=O)CSc1nc(-c2ccc(F)cc2)cc(-c2ccco2)n1,99.5%,104%,116%,83.2%,98%,109%,
O=C(CN1C=NC2C(N3CCOCC3)=NC=NC21)c1ccc(Br)cc1 (stereo not drawn),103%,101%,100%,99.1%,103%,111%,
CC(C)[C@H](NC(=O)Cn1cc(C(=O)O)nn1)C(=O)O,104%,98.8%,108%,97.1%,102%,107%,
O=C(Nc1ccc(N2CCNCC2)cc1)c1[nH]ncc1Nc1ncnc2sc3c(c12)CCC3,0.151% (active),-94.4% (active),-83.1% (active),-59% (active),-85.4% (active),-91.4% (active),-82.4% (active)
O=C(Cn1cc(COc2ncnc3c2cnn3-c2ccccc2)nn1)Nc1cccc2ccccc12,99.5%,94%,99.1%,85%,102%,104%,
O=C1NC(=O)C(=Cc2cn(Cc3cn(Cc4ccc(Cl)cc4Cl)nn3)c3ccccc23)C(=O)N1,91.7%,94.9%,92.1%,80%,91.3%,117%,
O=c1c(-c2nc3ccccc3[nH]2)cc2ccccc2n1Cc1cn(Cc2ccc(N3CCOCC3)cc2)nn1,45.9%,76.6%,70.7%,56.8%,83.6%,93.2%,
O=C(CSc1nc2ccccc2c(=O)n1-c1ccccc1)Nc1ccc(C(=O)/C=C/c2ccc(Cl)cc2)cc1,111%,103%,99.1%,85.1%,102%,109%,
O=C(Nc1ccccc1O)c1ccc(Oc2cccc(C(=O)Nc3ccccc3O)c2)cc1,3.78% (active),28.3%,18.4%,11.3%,9.66% (active),21%,
COc1cc(-c2c3c(cn2S(=O)(=O)c2ccccc2)-c2nc(N)sc2CC3)cc(OC)c1OC,48.5%,-32.1% (active),25.6%,18.5%,24%,45.5%,28.5%
CC(=O)Nc1nc2c(s1)CCc1c-2cn(S(=O)(=O)c2ccccc2)c1-c1ccccc1,97.7%,59.7%,79.5%,54.2%,57.9%,80.4%,
O=c1cc(NC2CCN(CCCc3ccccc3)CC2)c2cc(Cl)ccc2o1,17.8%,-8.02% (active),6.98% (active),3.46% (active),8.12% (active),-6.89% (active),
CCOc1ccc2nc(C)cc(Nc3ccc(Br)cc3)c2c1,108%,110%,94.8%,76.6%,80.4%,117%,
CNC(=O)c1cc(Oc2ccc(CC(=O)Nc3cc(C(C)(C)C)cn3C)cc2)ccn1,63.9%,66.2%,105%,50.1%,54.3%,103%,86.3%
COC(=O)c1cc2c(n1Cc1ccccc1)-c1oncc1CCC2,79.6%,-13% (active),34.7%,40.8%,57.4%,76.2%,
O=C(/C=C/c1ccc(Cl)cc1)c1ccc(Nc2nc(NCCO)nc(Nc3ccc(Cl)cc3)n2)cc1,68%,62.2%,62.6%,-31.3% (active),-78.9% (active),20.2%,18.7%
CCN(CC)c1cc(C)c2cc(NC(=O)c3cccc(OC)c3)ccc2n1,80.9%,74.2%,64.9%,73.1%,70.1%,91.3%,
